According to the supplement of paper PMC10849652:
About 8,800 targets were measured; listed, in parts, are those with a hit and a random draw of the rest. About 0.5% of all pairs of compound and target were hits. Unmarked numbers belong to inactive results.

Assays:
Assay in all cases: log2 fold change, soluble protein after heating vs DMSO (PISA); higher = thermal stabilisation; K562 lysate, 10 uM; active = over 0.2 and 3.5 SD of the protein, either way, in both replicates (recomputed)
[1] = compound: C1=CC=C(C=C1)[C@H](COC2=CC3=C(C=C2)NC(=O)N3)NC(=O)C4=CC=CN(C4=O)CC5=CC(=C(C=C5)F)F
Summary of the method: (§1)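 K562 pellets were dounce-homogenised in PBS pH 7.4 with 1 mM MgCl2, and the crude extract at 1 mg/mL protein was treated with 10 μM compound for 30 min. Aliquots were heated for 3 min across 48°C-58°C, pooled, and brought to 0.5% NP-40 at 4°C; soluble protein was the supernatant after 21,000xg for 90 min. Soluble protein was quantified by TMTpro 16plex LC-MS/MS with channel sums equalised, and reported as log2 fold change in thermal stability against DMSO controls, with values from duplicates.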

[2] = compound: CC1=C(SC2=C1C(=N[C@H](C3=NN=C(N32)C)CC(=O)N)C4=CC=C(C=C4)Cl)C
Summary of the method: as §1

[3] = compound: CC1=C2C(=CC=C1)N=C(N(C2=O)C3=CC=CC=C3C)CN4C=NC5=C(N=CN=C54)N
Summary of the method: as §1

[4] = compound: Cc1sc2c(c1C)C(c1ccc(Cl)cc1)=N[C@@H](CC(=O)OC(C)(C)C)c1nnc(C)n1-2
Summary of the method: as §1

[5] = compound: c1ccc([C@@H]2C[C@H]2NC2CCNCC2)cc1
Summary of the method: as §1

Sequence of UniProt Q12797 (Q12797 whole entry, looked up): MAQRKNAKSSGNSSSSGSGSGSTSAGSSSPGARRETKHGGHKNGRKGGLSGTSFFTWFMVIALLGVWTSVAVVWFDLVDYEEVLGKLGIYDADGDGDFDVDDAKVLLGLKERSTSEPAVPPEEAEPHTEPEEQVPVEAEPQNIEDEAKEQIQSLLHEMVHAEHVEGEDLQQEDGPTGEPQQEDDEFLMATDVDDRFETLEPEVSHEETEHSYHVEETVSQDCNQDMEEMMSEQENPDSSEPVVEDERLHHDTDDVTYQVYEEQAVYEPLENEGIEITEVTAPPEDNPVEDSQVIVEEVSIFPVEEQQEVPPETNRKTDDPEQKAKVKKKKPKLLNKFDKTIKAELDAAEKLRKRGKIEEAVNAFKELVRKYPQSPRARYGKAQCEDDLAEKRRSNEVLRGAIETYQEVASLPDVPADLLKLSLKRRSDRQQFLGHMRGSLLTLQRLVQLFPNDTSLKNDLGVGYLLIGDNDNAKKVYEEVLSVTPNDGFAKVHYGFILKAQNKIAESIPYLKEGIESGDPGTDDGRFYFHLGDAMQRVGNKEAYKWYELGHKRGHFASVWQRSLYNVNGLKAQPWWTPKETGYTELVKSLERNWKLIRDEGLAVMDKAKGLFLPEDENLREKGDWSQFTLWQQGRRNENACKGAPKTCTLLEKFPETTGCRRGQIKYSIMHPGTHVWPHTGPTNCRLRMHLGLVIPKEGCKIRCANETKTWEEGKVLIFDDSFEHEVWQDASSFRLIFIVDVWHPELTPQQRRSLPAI
Sequence of UniProt Q9Y4X0 (Q9Y4X0 whole entry, looked up): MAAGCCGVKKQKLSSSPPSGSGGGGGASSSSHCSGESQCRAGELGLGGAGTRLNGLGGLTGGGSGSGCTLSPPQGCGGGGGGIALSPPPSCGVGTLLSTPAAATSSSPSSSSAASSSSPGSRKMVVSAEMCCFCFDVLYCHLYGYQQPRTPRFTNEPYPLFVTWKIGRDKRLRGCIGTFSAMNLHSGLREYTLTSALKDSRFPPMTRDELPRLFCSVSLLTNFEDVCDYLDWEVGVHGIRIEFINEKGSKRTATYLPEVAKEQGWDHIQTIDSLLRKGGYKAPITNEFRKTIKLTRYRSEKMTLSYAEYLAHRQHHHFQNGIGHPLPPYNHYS
Sequence of UniProt P05091 (P05091 whole entry, looked up): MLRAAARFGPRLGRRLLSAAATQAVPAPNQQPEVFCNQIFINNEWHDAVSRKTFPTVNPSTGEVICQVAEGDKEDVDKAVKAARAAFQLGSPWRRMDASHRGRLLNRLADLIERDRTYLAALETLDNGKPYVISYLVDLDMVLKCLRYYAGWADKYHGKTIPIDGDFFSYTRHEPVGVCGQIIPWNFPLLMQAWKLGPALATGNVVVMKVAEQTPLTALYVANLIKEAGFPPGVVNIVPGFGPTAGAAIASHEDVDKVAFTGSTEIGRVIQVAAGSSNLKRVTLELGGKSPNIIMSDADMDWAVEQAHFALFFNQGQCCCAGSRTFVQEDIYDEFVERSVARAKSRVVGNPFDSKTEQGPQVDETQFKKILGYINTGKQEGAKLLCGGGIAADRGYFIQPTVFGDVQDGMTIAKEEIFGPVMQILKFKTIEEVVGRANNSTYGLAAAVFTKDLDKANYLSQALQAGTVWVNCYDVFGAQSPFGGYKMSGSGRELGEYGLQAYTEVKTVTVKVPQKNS
Sequence of UniProt P17707 (P17707 whole entry, looked up): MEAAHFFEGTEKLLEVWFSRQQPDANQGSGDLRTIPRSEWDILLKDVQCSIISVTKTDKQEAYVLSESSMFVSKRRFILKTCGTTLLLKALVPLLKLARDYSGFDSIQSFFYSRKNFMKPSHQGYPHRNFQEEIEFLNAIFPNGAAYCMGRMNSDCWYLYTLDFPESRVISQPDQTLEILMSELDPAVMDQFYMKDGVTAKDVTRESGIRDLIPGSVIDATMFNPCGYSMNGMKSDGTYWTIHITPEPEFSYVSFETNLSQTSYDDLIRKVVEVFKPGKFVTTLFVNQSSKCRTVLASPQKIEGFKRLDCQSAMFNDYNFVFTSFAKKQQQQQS
Sequence of UniProt Q9BXX2 (Q9BXX2 whole entry, looked up): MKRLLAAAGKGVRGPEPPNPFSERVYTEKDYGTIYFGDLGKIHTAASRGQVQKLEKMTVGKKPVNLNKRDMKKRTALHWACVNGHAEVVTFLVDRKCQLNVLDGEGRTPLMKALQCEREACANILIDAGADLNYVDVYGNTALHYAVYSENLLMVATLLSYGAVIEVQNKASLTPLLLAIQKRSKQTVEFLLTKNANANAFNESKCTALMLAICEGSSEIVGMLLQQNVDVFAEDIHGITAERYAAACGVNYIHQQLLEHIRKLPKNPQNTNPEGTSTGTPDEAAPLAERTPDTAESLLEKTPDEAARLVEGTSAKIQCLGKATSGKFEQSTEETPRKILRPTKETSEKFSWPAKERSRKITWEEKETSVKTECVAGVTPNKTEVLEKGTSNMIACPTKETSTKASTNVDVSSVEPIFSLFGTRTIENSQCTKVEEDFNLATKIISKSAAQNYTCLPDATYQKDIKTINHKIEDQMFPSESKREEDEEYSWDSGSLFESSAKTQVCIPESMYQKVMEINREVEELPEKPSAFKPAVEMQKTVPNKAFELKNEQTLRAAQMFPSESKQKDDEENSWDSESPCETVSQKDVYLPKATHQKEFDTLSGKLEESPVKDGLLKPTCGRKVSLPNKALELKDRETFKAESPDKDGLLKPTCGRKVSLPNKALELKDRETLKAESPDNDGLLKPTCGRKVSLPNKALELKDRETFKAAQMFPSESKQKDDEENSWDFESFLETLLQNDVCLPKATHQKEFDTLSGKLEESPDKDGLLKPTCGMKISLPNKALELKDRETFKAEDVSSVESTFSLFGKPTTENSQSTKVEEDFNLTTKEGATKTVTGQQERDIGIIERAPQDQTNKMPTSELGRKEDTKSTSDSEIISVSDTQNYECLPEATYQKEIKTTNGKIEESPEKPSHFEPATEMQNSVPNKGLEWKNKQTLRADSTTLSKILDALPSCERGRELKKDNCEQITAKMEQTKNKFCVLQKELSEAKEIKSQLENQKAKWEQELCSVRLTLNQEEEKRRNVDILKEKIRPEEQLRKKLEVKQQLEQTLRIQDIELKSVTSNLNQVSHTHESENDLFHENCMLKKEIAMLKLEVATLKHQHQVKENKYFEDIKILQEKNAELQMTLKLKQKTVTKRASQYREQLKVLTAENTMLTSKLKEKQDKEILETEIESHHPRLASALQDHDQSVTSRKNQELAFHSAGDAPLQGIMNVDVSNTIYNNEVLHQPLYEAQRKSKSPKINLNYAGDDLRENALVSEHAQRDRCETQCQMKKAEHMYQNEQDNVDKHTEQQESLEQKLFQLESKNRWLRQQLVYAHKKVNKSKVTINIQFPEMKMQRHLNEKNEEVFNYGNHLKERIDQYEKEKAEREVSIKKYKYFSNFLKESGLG
Sequence of UniProt Q9Y6B7 (Q9Y6B7 whole entry, looked up): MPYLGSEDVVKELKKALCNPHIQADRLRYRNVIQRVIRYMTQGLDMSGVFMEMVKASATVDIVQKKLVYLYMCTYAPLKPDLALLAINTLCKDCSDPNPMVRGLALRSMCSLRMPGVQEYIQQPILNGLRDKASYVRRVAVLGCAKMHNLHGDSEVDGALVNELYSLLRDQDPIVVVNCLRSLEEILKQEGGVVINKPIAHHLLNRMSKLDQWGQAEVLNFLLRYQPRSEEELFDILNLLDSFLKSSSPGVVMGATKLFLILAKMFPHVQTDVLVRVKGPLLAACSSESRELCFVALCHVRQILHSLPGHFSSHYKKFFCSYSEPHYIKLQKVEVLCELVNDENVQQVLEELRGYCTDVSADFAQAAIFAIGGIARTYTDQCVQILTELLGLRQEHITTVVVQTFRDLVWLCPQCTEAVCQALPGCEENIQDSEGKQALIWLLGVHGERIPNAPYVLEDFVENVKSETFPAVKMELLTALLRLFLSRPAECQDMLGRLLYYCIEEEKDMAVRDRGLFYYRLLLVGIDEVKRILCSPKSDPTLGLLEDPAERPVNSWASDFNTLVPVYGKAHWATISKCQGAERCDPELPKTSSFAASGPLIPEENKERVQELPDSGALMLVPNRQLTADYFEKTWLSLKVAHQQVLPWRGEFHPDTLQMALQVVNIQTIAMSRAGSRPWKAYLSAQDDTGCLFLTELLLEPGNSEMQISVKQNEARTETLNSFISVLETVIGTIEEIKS
Sequence of UniProt Q96GS6 (Q96GS6 whole entry, looked up): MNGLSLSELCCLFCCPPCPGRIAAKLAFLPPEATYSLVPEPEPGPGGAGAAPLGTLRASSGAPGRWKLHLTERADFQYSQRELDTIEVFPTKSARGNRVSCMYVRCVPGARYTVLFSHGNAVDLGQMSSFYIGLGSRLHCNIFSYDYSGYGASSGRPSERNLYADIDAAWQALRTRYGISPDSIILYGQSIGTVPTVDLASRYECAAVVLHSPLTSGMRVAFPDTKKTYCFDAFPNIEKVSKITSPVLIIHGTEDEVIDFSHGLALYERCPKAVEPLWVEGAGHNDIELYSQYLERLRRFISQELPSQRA
Sequence of UniProt O43865 (O43865 whole entry, looked up): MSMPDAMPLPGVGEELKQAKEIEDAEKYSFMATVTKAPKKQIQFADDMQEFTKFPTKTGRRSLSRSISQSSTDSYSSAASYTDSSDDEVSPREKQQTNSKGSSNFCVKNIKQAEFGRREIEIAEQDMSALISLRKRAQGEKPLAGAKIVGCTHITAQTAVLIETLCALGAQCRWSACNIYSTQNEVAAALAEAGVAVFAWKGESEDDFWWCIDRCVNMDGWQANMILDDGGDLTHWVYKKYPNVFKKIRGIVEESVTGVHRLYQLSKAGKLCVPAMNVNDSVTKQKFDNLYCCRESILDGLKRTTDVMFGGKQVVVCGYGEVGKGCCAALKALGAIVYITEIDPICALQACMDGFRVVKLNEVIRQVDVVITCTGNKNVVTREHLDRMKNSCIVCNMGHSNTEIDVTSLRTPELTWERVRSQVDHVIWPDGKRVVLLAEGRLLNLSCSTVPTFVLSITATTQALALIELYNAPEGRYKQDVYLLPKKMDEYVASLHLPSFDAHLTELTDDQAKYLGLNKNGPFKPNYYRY

ANKRD30B (UniProt Q9BXX2) gave a log2 fold change [1] of -0.098, a log2 fold change [2] of 0.112 and a log2 fold change [3] of 0.042. The log2 fold change [4] was -0.125 and the log2 fold change [5] was -0.407.
Work on ABL1 isoform 2 (UniProt P00519) yielded a log2 fold change [1] of -0.042, a log2 fold change [2] of -0.065 and a log2 fold change [3] of 0.067. For the same target, the log2 fold change [4] was -0.017 and the log2 fold change [5] was 0.102.
ARAP1 (UniProt Q96P48) was tested, and the log2 fold change [1] was 0.022, the log2 fold change [2] was -0.008 and the log2 fold change [3] was 0.048. The log2 fold change [4] was 0.013 and the log2 fold change [5] was -0.015.
Work on AP4B1 (UniProt Q9Y6B7) yielded a log2 fold change [1] of 0.02, a log2 fold change [2] of 0.063 and a log2 fold change [3] of -0.025. The log2 fold change [4] was 0.093 and the log2 fold change [5] was 0.03.
AMD1 (UniProt P17707) was tested, and the log2 fold change [1] was -0.027, the log2 fold change [2] was 0.01 and the log2 fold change [3] was -0.017. The log2 fold change [4] was 0.005 and the log2 fold change [5] was -0.019.
With ABCC5 (UniProt O15440) the log2 fold change [1] was 0.087, the log2 fold change [2] was -0.052 and the log2 fold change [3] was -0.108. For the same target, the log2 fold change [4] was -0.099 and the log2 fold change [5] was 0.115.
Target ABHD17A isoform 2 (UniProt Q96GS6) has a log2 fold change [1] of -0.053, a log2 fold change [2] of -0.02 and a log2 fold change [3] of 0.011. For the same target, the log2 fold change [4] was -0.025 and the log2 fold change [5] was -0.069.
Target ALDH18A1 (UniProt P54886) has a log2 fold change [1] of -0.018, a log2 fold change [2] of -0.032 and a log2 fold change [3] of 0.019. The log2 fold change [4] was -0.005 and the log2 fold change [5] was 0.034.
For APOB (UniProt P04114), the log2 fold change [1] was -0.009, the log2 fold change [2] was 0.039 and the log2 fold change [3] was 0.023. It also gave a log2 fold change [4] of -0.168 and a log2 fold change [5] of -0.109.
AMMECR1 (UniProt Q9Y4X0) was tested, and the log2 fold change [1] was -0.014, the log2 fold change [2] was 0.019 and the log2 fold change [3] was 0.064. For the same target, the log2 fold change [4] was -0.007 and the log2 fold change [5] was 0.036.
With ANP32E (UniProt Q9BTT0) the log2 fold change [1] was 0.043, the log2 fold change [2] was -0.005 and the log2 fold change [3] was -0.053. For the same target, the log2 fold change [4] was -0.038 and the log2 fold change [5] was 0.026.
Target AHCYL1 (UniProt O43865) has a log2 fold change [1] of -0.011, a log2 fold change [2] of -0.003 and a log2 fold change [3] of -0.011. It also gave a log2 fold change [4] of 0.034 and a log2 fold change [5] of 0.006.
Target AMPD3 isoform 4 (UniProt Q01432) has a log2 fold change [1] of 0.02, a log2 fold change [2] of -0.021 and a log2 fold change [3] of -0.012. The log2 fold change [4] was 0.018 and the log2 fold change [5] was 0.093.
With ANXA11 (UniProt P50995) the log2 fold change [1] was 0.23 (active), the log2 fold change [2] was 0.028 and the log2 fold change [3] was 0.015. For the same target, the log2 fold change [4] was 0.015 and the log2 fold change [5] was 0.002.
For AGL (UniProt P35573), the log2 fold change [1] was 0.022, the log2 fold change [2] was 0.028 and the log2 fold change [3] was 0.036. It also gave a log2 fold change [4] of 0.035 and a log2 fold change [5] of 0.086.
For ARHGAP25 isoform 4 (UniProt P42331), the log2 fold change [1] was 0.013, the log2 fold change [2] was 0.016 and the log2 fold change [3] was 0.012. For the same target, the log2 fold change [4] was -0.046 and the log2 fold change [5] was 0.035.
ABHD11 (UniProt Q8NFV4) showed a log2 fold change [1] of 0.072, a log2 fold change [2] of -0.031 and a log2 fold change [3] of 0.028. It also gave a log2 fold change [4] of -0.021 and a log2 fold change [5] of -0.098.
For ARFGAP1 (UniProt Q8N6T3), the log2 fold change [1] was 0.037, the log2 fold change [2] was -0.091 and the log2 fold change [3] was 0.149. It also gave a log2 fold change [4] of -0.081 and a log2 fold change [5] of -0.127.
In the case of ALDH2 (UniProt P05091), the log2 fold change [1] is reported as 0.029, the log2 fold change [2] is reported as -0.028 and the log2 fold change [3] is reported as -0.022. It also gave a log2 fold change [4] of -0.018 and a log2 fold change [5] of 0.01.
In the case of ALDH1B1 (UniProt P30837), the log2 fold change [1] is reported as 0.143, the log2 fold change [2] is reported as -0.021 and the log2 fold change [3] is reported as 0.006. The log2 fold change [4] was 0.049 and the log2 fold change [5] was 0.019.
For ARHGAP21 (UniProt Q5T5U3), the log2 fold change [1] was 0.031, the log2 fold change [2] was 0.117 and the log2 fold change [3] was 0.031. It also gave a log2 fold change [4] of 0.008 and a log2 fold change [5] of 0.124.
With ANXA1 (UniProt P04083) the log2 fold change [1] was -0.011, the log2 fold change [2] was 0.005 and the log2 fold change [3] was -0.01. The log2 fold change [4] was -0.019 and the log2 fold change [5] was -0.005.
For ASPH (UniProt Q12797), the log2 fold change [1] was 0.006, the log2 fold change [2] was 0.028 and the log2 fold change [3] was 0. The log2 fold change [4] was -0.045 and the log2 fold change [5] was 0.026.
ANP32E isoform 3 (UniProt Q9BTT0) was tested, and the log2 fold change [1] was 0.003, the log2 fold change [2] was 0.09 and the log2 fold change [3] was 0.015. It also gave a log2 fold change [5] of -0.39.
